Test results published in article PMC4336329 (PLoS ONE, 2015).
Among all 310,000 compounds or so, about 14,000 (4.5%) showed an effect of 50% or more. The effect is printed as a negative number. What follows is part of a selection rich in strong results, with near analogues and random picks from the rest.

What follows are compounds tested against human ether-à-go-go-related gene (hERG) potassium channel (human, UniProt Q12809) (assay: primary screen, population patch clamp on CHO cells stably expressing hERG; higher = less effect of the substance).
Chain of human ether-à-go-go-related gene (hERG) potassium channel (Q12809 whole entry, looked up): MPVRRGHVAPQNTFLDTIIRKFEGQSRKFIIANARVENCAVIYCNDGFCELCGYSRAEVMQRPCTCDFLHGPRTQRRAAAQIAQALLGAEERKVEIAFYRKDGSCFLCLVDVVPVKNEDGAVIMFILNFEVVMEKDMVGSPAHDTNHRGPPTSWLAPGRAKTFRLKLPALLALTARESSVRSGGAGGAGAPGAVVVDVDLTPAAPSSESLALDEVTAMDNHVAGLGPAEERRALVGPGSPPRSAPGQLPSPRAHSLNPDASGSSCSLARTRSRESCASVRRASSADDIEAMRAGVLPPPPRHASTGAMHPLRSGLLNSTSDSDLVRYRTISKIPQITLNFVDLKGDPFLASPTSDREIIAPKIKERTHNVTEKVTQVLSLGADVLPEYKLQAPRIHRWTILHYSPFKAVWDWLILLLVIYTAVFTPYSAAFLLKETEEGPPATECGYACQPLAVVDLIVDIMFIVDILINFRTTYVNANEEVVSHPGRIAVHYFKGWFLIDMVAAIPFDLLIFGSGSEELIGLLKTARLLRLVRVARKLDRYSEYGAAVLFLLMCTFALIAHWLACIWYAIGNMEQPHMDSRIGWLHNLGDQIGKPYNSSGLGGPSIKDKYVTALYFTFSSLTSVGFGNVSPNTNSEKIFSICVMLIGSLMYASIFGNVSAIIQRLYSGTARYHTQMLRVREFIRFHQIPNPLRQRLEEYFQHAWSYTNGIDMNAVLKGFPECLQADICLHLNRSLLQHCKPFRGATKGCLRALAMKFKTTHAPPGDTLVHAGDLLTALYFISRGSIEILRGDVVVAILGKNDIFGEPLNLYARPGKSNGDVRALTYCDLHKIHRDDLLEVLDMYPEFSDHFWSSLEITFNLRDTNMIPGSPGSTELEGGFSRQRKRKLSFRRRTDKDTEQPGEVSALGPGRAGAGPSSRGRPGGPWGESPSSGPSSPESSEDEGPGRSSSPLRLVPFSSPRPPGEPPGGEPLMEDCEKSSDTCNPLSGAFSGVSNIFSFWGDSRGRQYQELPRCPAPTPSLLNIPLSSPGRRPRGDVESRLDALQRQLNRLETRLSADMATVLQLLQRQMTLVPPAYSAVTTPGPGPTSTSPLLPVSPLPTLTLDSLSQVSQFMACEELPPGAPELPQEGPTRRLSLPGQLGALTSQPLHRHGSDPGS
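Note: peak tail current of the secondary pulse compared with the same well before compound.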

Going from `Oc1ccc(/C=N/N2CCN(Cc3ccccc3)CC2)cc1` to `CCOC(=O)N1CCN(CC(O)COCc2ccccc2)CC1.Cl` (stereo not shown), the “hERG current change (%, negative = inhibition) at 10uM” value falls from 7.33% to -4.06%.

Compared with `O=C(COC(=O)CC1CCCC1)Nc1cccc(F)c1`, `COc1ccc(NC(=O)CN(C)C(=O)Cc2ccc(S(=O)(=O)N3CCOCC3)s2)cc1` is higher in “hERG current change (%, negative = inhibition) at 10uM” value: -1.79% for the first, 8.92% for the second.

Compared with `O=C(NCc1cccs1)[C@@H]1CSC2c3ccccc3C(=O)N21` (stereo partly shown), `O=C(Nn1cnc2ccccc2c1=O)c1ccccc1` is higher in “hERG current change (%, negative = inhibition) at 10uM” value: 8.92% for the first, 12.7% for the second.

Compared with `CCn1ccnc1CN1CCc2c([nH]c3ccccc23)C1CC(C)C` (stereo not shown), `CCn1ccnc1CN1CCc2c([nH]c3ccccc23)C1C(C)(C)C` (stereo not shown) is higher in “hERG current change (%, negative = inhibition) at 10uM” value: -67.9% for the first, -59.7% for the second.

Compared with `CCn1nc(C)c(CN2CCc3c([nH]c4ccccc34)C2C(C)(C)C)c1C` (stereo not shown), `COCc1ccc(CN2CCc3c([nH]c4ccccc34)C2C(C)(C)C)o1` (stereo not shown) is higher in “hERG current change (%, negative = inhibition) at 10uM” value: -3.17% for the first, 7.25% for the second.

Going from `COCc1ccc(CN2CCc3c([nH]c4ccccc34)C2CC(C)C)o1` (stereo not shown) to `Cc1cccc(CN2CCc3c([nH]c4ccccc34)C2CC(C)C)n1` (stereo not shown), the “hERG current change (%, negative = inhibition) at 10uM” value rises from -58.7% to -3.98%.

Compared with `Cc1cnc(CN2CCc3c([nH]c4ccccc34)C2CC(C)C)[nH]1` (stereo not shown), `Cc1c(CN2CCc3c([nH]c4ccccc34)C2CC(C)C)cnn1C` (stereo not shown) is higher in “hERG current change (%, negative = inhibition) at 10uM” value: -45.1% for the first, -36% for the second.

First: CC(C)CC1c2[nH]c3ccccc3c2CCN1C(=O)c1cnccn1 (stereo not shown)
Second: CCc1nccn1CCC(=O)N1CCc2c([nH]c3ccccc23)C1CC(C)C (stereo not shown)
The “hERG current change (%, negative = inhibition) at 10uM” value of the first is higher: 3.61% for the first, -53.9% for the second.

Compared with `CCn1ccnc1CN1CCc2c([nH]c3ccccc23)C1C1CCCCC1` (stereo not shown), `CC(C)CC1c2[nH]c3ccccc3c2CCN1C(=O)CCC(=O)N(C)C` (stereo not shown) is higher in “hERG current change (%, negative = inhibition) at 10uM” value: -19.4% for the first, 3.88% for the second.

Going from `Br.Cc1nc(-c2ccc(C(=O)O)cc2)cs1` to `CC(C)Cc1nnc(NC(=O)c2ccc(N3CCCC3=O)cc2)s1`, the “hERG current change (%, negative = inhibition) at 10uM” value falls from 7.39% to 2.3%.

First: S=C(NCCN1CCOCC1)Nc1ccc(Cl)cc1Cl
Second: CN(CCOc1ccc(Cl)cc1)C(=O)c1ccc(S(=O)(=O)N2CCOCC2)cc1
The “hERG current change (%, negative = inhibition) at 10uM” value of the first is higher: -18% for the first, -74.9% for the second.

Compared with `Cc1ccc(S(=O)(=O)Nn2c(C)ccc2C)cc1`, `Cc1ccc(OCCNC(=O)Cc2ccc(S(=O)(=O)N3CCOCC3)s2)cc1` is lower in “hERG current change (%, negative = inhibition) at 10uM” value: 15.3% for the first, -24% for the second.

Compared with `Nc1ccccc1Nc1ccccc1`, `COc1c(Cl)cc(C(=O)Nc2ccccc2-c2ccccc2)cc1Cl` is higher in “hERG current change (%, negative = inhibition) at 10uM” value: -13.6% for the first, 0.345% for the second.

Compared with `O=c1c(Cl)c(NCc2ccccc2Cl)cnn1C12CC3CC(CC(C3)C1)C2`, `CN(CCOc1ccccc1)C(=O)c1ccc(F)c(S(=O)(=O)N2CCOCC2)c1` is lower in “hERG current change (%, negative = inhibition) at 10uM” value: -5.06% for the first, -10.8% for the second.

Going from `CN(C)c1ccc(C(CC(=O)O)NC(=O)c2ccc(Cl)cc2)cc1` (stereo not shown) to `O=C(NCC1CCN(c2ccc(S(=O)(=O)N3CCOCC3)cc2)CC1)c1ccc(Cl)cc1`, the “hERG current change (%, negative = inhibition) at 10uM” value falls from -9.38% to -57.2%.

Going from `N#CCc1ccc(NC(=O)c2ccc(S(=O)(=O)N3CCOCC3)cc2)cc1` to `CCCCN(C)C(=O)c1ccc(S(=O)(=O)N2CCOCC2)cc1`, the “hERG current change (%, negative = inhibition) at 10uM” value rises from 1.97% to 17.3%.

Going from `O=C(CN(c1ccccc1)S(=O)(=O)c1ccccc1[N+](=O)[O-])Nc1ccccc1C(=O)N1CCOCC1` to `Cc1cccc(C)c1NC(=O)CN(C)C(=O)c1cc(S(=O)(=O)N2CCOCC2)ccc1N1CCCC1`, the “hERG current change (%, negative = inhibition) at 10uM” value falls from 3.76% to -3.99%.

Compared with `Cc1ccc(CN2CCSCC2)c(C)c1`, `Cc1cccc(OCC(O)Cn2c(N3CCCCC3)nc3c2c(=O)[nH]c(=O)n3C)c1` (stereo not shown) is lower in “hERG current change (%, negative = inhibition) at 10uM” value: 16.9% for the first, 13% for the second.

Going from `CCCSc1nsc(NC(=O)CC)n1` to `CCCC1Cc2c(sc(N)c2C#N)CO1` (stereo not shown), the “hERG current change (%, negative = inhibition) at 10uM” value rises from -30.5% to 2.5%.

Compared with `CN(CCOc1ccc(Cl)cc1)C(=O)c1cc(S(=O)(=O)N2CCOCC2)ccc1N1CCCC1`, `Cc1ccc(OCCOC(=O)c2cc(S(=O)(=O)N3CCCCC3)ccc2N2CCOCC2)cc1` is higher in “hERG current change (%, negative = inhibition) at 10uM” value: -63.7% for the first, -9.24% for the second.

First: COc1cccc(C(=O)NCC2CCN(c3ccc(S(=O)(=O)N4CCOCC4)cc3)CC2)c1
Second: O=C(NCC1CCN(c2ccc(S(=O)(=O)N3CCOCC3)cc2)CC1)c1cccc(Cl)c1
The “hERG current change (%, negative = inhibition) at 10uM” value of the first is lower: -22.9% for the first, -12.4% for the second.

For `CN(CCOc1ccc(Cl)cc1)C(=O)Cc1ccc(S(=O)(=O)N2CCOCC2)s1`, the “hERG current change (%, negative = inhibition) at 10uM” value was -73.1%.
